For 17 compounds, relative cell viability results are on record in the supplement of paper PMC8371130.

Structures can show the parent of a compound that is named as a salt.

In the assay the test system is HL-1. In words: relative cell viability (CellTiter-Glo) vs DMSO control (% of DMSO control); higher = more viable cells. As to conditions: oxygen condition: hypoxia 48 h (1% O2) + reoxygenation 24 h; 200 nM. Summed up: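 Viability of HL-1 mouse atrial cardiomyocytes was assessed by CellTiter-Glo luminescence and normalised to vehicle-treated control cells. Cells were plated in 384-well plates at 1000 cells per well with compounds at 40, 200, 1000 or 5000 nM in 0.01% DMSO, and one day later were placed at 1% O2 for 48 h, then reoxygenated for 24 h, or kept in normoxia for the same duration.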
Consider `Cc1[nH]c(=O)c(C#N)cc1-c1ccncc1` [Milrinone], for which the relative cell viability worked out at 106. As for `C=CC[N+]1([C@H]2C[C@H]3[C@@H]4CC[C@H]5C[C@H](O)[C@@H](N6CCOCC6)C[C@]5(C)[C@H]4CC[C@]3(C)[C@H]2OC(C)=O)CCCC1` [Rocuronium bromide], the figure is 105. For `CCOc1ccc2ccccc2c1C(=O)N[C@@H]1C(=O)N2[C@@H]1SC(C)(C)[C@@H]2C(=O)O` [nafcillin sodium monohydrate], the relative cell viability was determined as 104.

On to `CCOC(=O)[C@H](CCc1ccccc1)N[C@@H](C)C(=O)N1CCC[C@H]1C(=O)O` [Enalapril maleate], for which the relative cell viability was 101.

With `COc1cccc2c1C(=O)c1c(O)c3c(c(O)c1C2=O)C[C@@](O)(C(=O)CO)C[C@@H]3O[C@H]1C[C@H](N)[C@@H](O)[C@H](C)O1` [Epirubicin Hydrochloride], the relative cell viability was determined as 102.

`CC1=C(/C=C/C(C)=C/C=C/C(C)=C\C(=O)O)C(C)(C)CCC1` [Isotretinoin]: the relative cell viability worked out at 102. As for `Nc1c2c(nc3ccccc13)CCCC2` [Tacrine HCl], the figure is 89.5; as for `O=P(O)(O)C(O)(Cn1ccnc1)P(=O)(O)O` [Zoledronic Acid], 100; as for `O=C(c1ccc(OCCN2CCCCC2)cc1)c1c(-c2ccc(O)cc2)sc2cc(O)ccc12` [Evista], 107. As for `CCCN(CCC)S(=O)(=O)c1ccc(C(=O)O)cc1` [Probenecid], the figure is 109. As for `CS(=O)(=O)c1ccc(C2=C(c3ccccc3)C(=O)OC2)cc1` [Rofecoxib], the figure is 97.5; as for `CN(C)c1nc(N(C)C)nc(N(C)C)n1` [Altretamine], 109; as for `Cc1cccc(C)c1OCC(C)N` (configuration not stated) [Mexiletine HCl], 105. As to `CCNC(=O)CCC/C=C\C[C@@H]1[C@@H](/C=C/[C@@H](O)CCc2ccccc2)[C@H](O)C[C@@H]1O` [Bimatoprost], the relative cell viability stood at 107. As for `C[C@]12CC[C@@H]3c4ccc(O)cc4C[C@@H](CCCCCCCCC[S+]([O-])CCCC(F)(F)C(F)(F)F)[C@H]3[C@@H]1CC[C@@H]2O` (some centres not stated) [Fulvestrant], the figure is 113; as for `CCc1c2c(nc3ccc(OC(=O)N4CCC(N5CCCCC5)CC4)cc13)-c1cc3c(c(=O)n1C2)COC(=O)[C@]3(O)CC` [Irinotecan HCl Trihydrate], 95.6; as for `Cc1cn(-c2cc(NC(=O)c3ccc(C)c(Nc4nccc(-c5cccnc5)n4)c3)cc(C(F)(F)F)c2)cn1` [Nilotinib], 81.4.
